Measured values published in PubChem BioAssay (Tox21).
Records with an inconclusive call do not appear. The source made the active and inactive calls. Unless noted, calls follow the shape of the dose curve; as a rule, active = well fitted curve in the direction sought with a large enough effect in the repeat runs; inconclusive = weak or mixed curves; inactive = no such curve, though single readings can be large; an effect the other way counts as inactive or inconclusive.

Experiments:
[1] = qHTS assay to test for compound auto fluorescence at 535 nm (green) in HEK293 cells (AID 720680)
[2] = qHTS assay to test for compound auto fluorescence at 460 nm (blue) in HEK293 cell free culture (AID 720681); also: potency is read from the fitted curve at half-maximal effect
In short: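 Compounds were added to cell-free DMEM with 10% FBS and fluorescence read directly. The blue channel used 405 nm excitation and 460 nm emission, with triamterene as the reference fluorophore.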

[3] = qHTS assay to test for compound auto fluorescence at 535 nm (green) in HEK293 cell free culture (AID 720682)
In short: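 Green-label autofluorescence (485 nm excitation, 535 nm emission) measured on compound added to cell-free culture medium (DMEM, 10% FBS). Output is expressed relative to fluorescein.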

[4] = qHTS assay to test for compound auto fluorescence at 590 nm (red) in HepG2 cell free culture (AID 720684)
In short: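 Rose Bengal sodium served as the reference for red signal. Test compounds were dispensed into serum-containing MEM (10% FBS) without cells, and plates were read at 540/590 nm.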

[5] = qHTS assay to test for compound auto fluorescence at 460 nm (blue) in HepG2 cell free culture (AID 720685); also: potency is read from the fitted curve at half-maximal effect
In short: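 Cell-free plates of MEM plus 10% FBS received 23 nL compound or DMSO vehicle; blue-channel (405/460 nm) intensity scored against triamterene as reference fluorophore.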

[6] = qHTS assay to test for compound auto fluorescence at 535 nm (green) in HepG2 cell free culture (AID 720686)
[7] = biological target: Glucocorticoid receptor (Homo sapiens) (UniProt P04150); assay: qHTS assay to identify small molecule agonists of the glucocorticoid receptor (GR) signaling pathway (AID 720691; active = well fitted activation curve with a large enough effect in the signal ratio in the repeat runs, not every such curve was filed as active; the % refers to the signal ratio)
Glucocorticoid receptor (Homo sapiens), sequence (P04150 whole entry, looked up): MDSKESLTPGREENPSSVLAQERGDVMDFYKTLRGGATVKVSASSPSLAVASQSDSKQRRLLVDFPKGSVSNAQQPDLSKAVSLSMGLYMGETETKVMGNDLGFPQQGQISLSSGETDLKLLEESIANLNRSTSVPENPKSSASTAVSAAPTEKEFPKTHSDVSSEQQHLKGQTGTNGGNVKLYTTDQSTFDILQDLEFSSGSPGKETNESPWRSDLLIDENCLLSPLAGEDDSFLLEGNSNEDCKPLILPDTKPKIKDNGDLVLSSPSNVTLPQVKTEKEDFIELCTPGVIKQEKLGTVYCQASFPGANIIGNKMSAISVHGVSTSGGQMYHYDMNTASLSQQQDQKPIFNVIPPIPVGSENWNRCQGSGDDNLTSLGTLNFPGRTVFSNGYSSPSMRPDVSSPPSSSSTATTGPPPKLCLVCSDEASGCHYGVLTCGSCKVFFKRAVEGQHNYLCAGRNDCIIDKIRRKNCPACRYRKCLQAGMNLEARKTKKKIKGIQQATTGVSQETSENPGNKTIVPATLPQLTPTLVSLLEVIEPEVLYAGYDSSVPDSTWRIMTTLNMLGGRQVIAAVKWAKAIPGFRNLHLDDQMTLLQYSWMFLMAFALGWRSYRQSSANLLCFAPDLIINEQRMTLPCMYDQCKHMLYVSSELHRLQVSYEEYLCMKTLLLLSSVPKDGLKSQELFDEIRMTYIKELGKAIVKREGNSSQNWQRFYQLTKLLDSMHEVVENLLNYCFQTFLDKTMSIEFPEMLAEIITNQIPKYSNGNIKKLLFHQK
In short: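 Compounds in DMSO, alongside positive controls, were added to GR-bla HeLa reporter cells and incubated 18 h at 37 C; GRE-driven beta-lactamase was detected by fluorescence after 2 h with FRET substrate at room temperature.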

[8] = qHTS assay to identify small molecule antagonists of the glucocorticoid receptor (GR) signaling pathway - cell viability counter screen (AID 720693); also: nearly all actives have a fitted effect of over 55% in size
[9] = qHTS assay for identifying genotoxic compounds that show differential cytotoxicity against isogenic chicken DT40 cell lines with known DNA damage response pathways - wild type cell line (AID 743012); also: nearly all actives have a fitted effect of over 60% in size; also: potency is read from the fitted curve at half-maximal effect
In short: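 Viability of DNA repair-proficient chicken DT40 cells was assessed by CellTiter-Glo luminescence following 40 h compound exposure at 37 C/5% CO2.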

[10] = qHTS assay for identifying genotoxic compounds that show differential cytotoxicity against isogenic chicken DT40 cell lines with known DNA damage response pathways - Rev3 mutant cell line (AID 743014); also: nearly all actives have a fitted effect of over 55% in size; also: potency is read from the fitted curve at half-maximal effect
[11] = qHTS assay for identifying genotoxic compounds that show differential cytotoxicity against isogenic chicken DT40 cell lines with known DNA damage response pathways - Rad54/Ku70 mutant cell line (AID 743015); also: nearly all actives have a fitted effect of over 60% in size; also: potency is read from the fitted curve at half-maximal effect
[12] = qHTS assay to identify small molecule antagonists of the androgen receptor (AR) signaling pathway - cell viability counter screen (AID 743033; also: nearly all actives have a fitted effect of over 45% in size; also: potency is read from the fitted curve at half-maximal effect)
[13] = qHTS assay to identify small molecule antagonists of the androgen receptor (AR) signaling pathway using the MDA cell line - cell viability counter screen (AID 743041; also: nearly all actives have a fitted effect of over 45% in size; also: potency is read from the fitted curve at half-maximal effect)
In short: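 Cytotoxicity counter screen: MDA-kb2 AR-luc cells, compound + R1881, 16 h, 37C, 0% CO2; CellTiter-Fluor added at 15.5 h, fluorescence read after 30 min.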

[14] = qHTS assay to test for compound auto fluorescence at 460 nm (blue) in HepG2 cells (AID 720687); also: potency is read from the fitted curve at half-maximal effect
In short: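 HepG2 cells in MEM with 10% FBS, attached overnight at 37 C, were exposed to compound or DMSO for 1 hr at 37 C, 5% CO2. Blue fluorescence was read at 405/460 nm, with triamterene as reference fluorophore.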

[15] = biological target: Androgen receptor (Homo sapiens) (UniProt P10275); assay: qHTS assay to identify small molecule agonists of the androgen receptor (AR) signaling pathway using the MDA cell line (AID 743040; also: nearly all actives have a fitted effect of over 20% in size)
Androgen receptor (Homo sapiens), sequence (P10275 whole entry, looked up): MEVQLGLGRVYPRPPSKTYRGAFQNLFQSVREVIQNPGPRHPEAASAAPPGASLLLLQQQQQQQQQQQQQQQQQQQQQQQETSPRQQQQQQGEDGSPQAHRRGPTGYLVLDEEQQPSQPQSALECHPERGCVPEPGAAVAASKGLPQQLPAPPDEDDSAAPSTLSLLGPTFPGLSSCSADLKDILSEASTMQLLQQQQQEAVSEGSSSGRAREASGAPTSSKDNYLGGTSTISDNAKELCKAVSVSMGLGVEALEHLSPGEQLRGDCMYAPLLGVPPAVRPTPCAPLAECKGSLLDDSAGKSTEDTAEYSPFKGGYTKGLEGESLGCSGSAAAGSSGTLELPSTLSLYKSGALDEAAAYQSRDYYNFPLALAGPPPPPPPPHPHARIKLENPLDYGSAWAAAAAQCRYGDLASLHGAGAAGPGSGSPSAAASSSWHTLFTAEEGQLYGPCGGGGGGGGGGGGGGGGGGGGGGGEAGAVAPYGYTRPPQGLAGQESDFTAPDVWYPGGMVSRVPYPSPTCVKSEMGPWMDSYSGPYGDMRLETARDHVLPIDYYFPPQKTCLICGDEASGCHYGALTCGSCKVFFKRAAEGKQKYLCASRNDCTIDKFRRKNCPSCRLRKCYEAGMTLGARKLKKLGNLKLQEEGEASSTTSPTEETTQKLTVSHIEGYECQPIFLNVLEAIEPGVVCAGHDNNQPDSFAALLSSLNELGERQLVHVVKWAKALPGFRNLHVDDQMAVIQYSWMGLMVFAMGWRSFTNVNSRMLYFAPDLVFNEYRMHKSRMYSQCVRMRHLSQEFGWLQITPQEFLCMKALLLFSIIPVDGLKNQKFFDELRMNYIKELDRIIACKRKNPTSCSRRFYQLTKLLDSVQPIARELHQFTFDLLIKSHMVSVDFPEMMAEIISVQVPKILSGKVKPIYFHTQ
In short: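 Luciferase read-out, ONE-Glo, 30 min RT. Cells: MDA-kb2 AR-luc, MMTV promoter with AR and GR response elements. Compound exposure 16 h, 37C, 0% CO2, after 5 h pre-incubation. qHTS agonist mode.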

[16] = biological target: Androgen receptor (Homo sapiens) (UniProt P10275); assay: qHTS assay to identify small molecule antagonists of the androgen receptor (AR) signaling pathway using the MDA cell line (AID 743042; also: nearly all actives have a fitted effect of over 55% in size)
In short: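 MDA-kb2 breast carcinoma cells carrying MMTV-luciferase (AR/GR responsive) were co-treated with compounds and the agonist R1881 for 16 h at 37C. Inhibition read as ONE-Glo luminescence; CellTiter-Fluor fluorescence measured in parallel for cytotoxicity.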

[17] = biological target: Glucocorticoid receptor (Homo sapiens) (UniProt P04150); assay: qHTS assay to identify small molecule antagonists of the glucocorticoid receptor (GR) signaling pathway (AID 720692; active = well fitted inhibition curve with a large enough effect in the signal ratio in the repeat runs, not every such curve was filed as active; the % refers to the signal ratio)
In short: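 In a 1536-well cell format, compounds were added 4 h after seeding GR-bla HeLa cells, together with dexamethasone at 5 nM final; reporter activity was measured by FRET-substrate fluorescence following 18 h at 37 C.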

[18] = biological target: Androgen receptor (Homo sapiens) (UniProt P10275); assay: qHTS assay to identify small molecule agonists of the androgen receptor (AR) signaling pathway (AID 743036; active = well fitted activation curve with a large enough effect in the signal ratio in the repeat runs, with a control signal flat, not every such curve was filed as active; the % refers to the signal ratio)
In short: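 AR-UAS-bla HEK293 cells, plated 4 h before dosing, were treated with compound for 16 h at 37C. beta-Lactamase reporter read after 2 h with LiveBLAzer B/G FRET substrate at room temperature.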
% is scaled to controls: 0 for no effect and ±100 for the full control effect; tags tell the direction and shape of the fitted curve or compound fluorescence and quenching.

CC(C)C(O)(c1ccc(OC(F)(F)F)cc1)c1cncnc1 (centres undefined)
inactive: outcome [1] | Potency [2] | outcome [3] | outcome [4] | Potency [5] | outcome [6] | Potency [7] | Potency [8] | Potency [12] | Potency [13]
active: Potency [9] 48.4 µM | Potency [10] 27.2 µM | Potency [11] 48.4 µM

O=C1c2ccccc2C(=O)c2c(O)c(O)cc(O)c21
inactive: outcome [1] | Potency [2] | outcome [3] | outcome [4] | Potency [5] | outcome [6] | Potency [14] | Potency [7] | Potency [8] | Potency [9] | Potency [12] | outcome [15] | Potency [16]
active: Potency [11] 48.6 µM

CN1CCCC(CC2c3ccccc3Sc3ccccc32)C1 (centres undefined)
active: Potency [9] 5.07 µM | Potency [10] 7.17 µM | Potency [11] 8.04 µM
inactive: fluorescence, % of fluorescein [1] 0.0892% [at 18.6 µM] | fluorescence, % of fluorescent control [2] -0.0216% [at 18.6 µM] | activity change [3] 0.123% [at 18.6 µM] | fluorescence, % of fluorescent control [5] 0.14% [at 18.6 µM] | fluorescence, % of fluorescein control [6] -0.006% [at 18.6 µM] | fluorescence, % of fluorescent control [14] 0.049% [at 18.6 µM] | Potency [7] | Potency [8] | Potency [13]

CN1C(C(=O)Nc2ccccn2)=C(O)c2sccc2S1(=O)=O
inactive: fluorescence, % of fluorescein [1] -0.0339% [at 18.6 µM] | fluorescence, % of fluorescent control [2] 2.91% [at 18.6 µM] | activity change [3] -0.011% [at 18.6 µM] | fluorescence, % of fluorescent control [5] 0.579% [at 18.6 µM] | fluorescence, % of fluorescein control [6] -0.0069% [at 18.6 µM] | fluorescence, % of fluorescent control [14] 0.333% [at 18.6 µM] | Potency [7] | Potency [9] | Potency [11] | Potency [13]

CC(=O)c1ccc([N+](=O)[O-])cc1
inactive: outcome [1] | Potency [2] | outcome [3] | outcome [4] | Potency [5] | outcome [6] | Potency [14] | Potency [7] | Potency [8] | Potency [9] | Potency [10] | Potency [11] | Potency [12] | Potency [13]

CN1C(=O)OC(C)(C)C1=O
inactive: outcome [1] | Potency [2] | outcome [3] | outcome [4] | Potency [5] | outcome [6] | Potency [14] | Potency [7] | Potency [17] | Potency [8] | Potency [9] | Potency [10] | Potency [11] | Potency [12] | Potency [13]

Nc1nc2ccc([N+](=O)[O-])cc2s1
inactive: outcome [1] | Potency [2] | outcome [3] | outcome [4] | Potency [5] | outcome [6] | Potency [14] | Potency [8] | Potency [12] | outcome [15] | Potency [16]
active: Potency [10] 64.8 µM

COc1ccccc1N1CCN(CCCCNC(=O)c2ccc(-c3ccc(C(C)=O)cc3)cc2)CC1
inactive: outcome [1] | Potency [2] | outcome [3] | outcome [4] | Potency [5] | outcome [6] | Potency [14] | Potency [7] | Potency [17] | Potency [8] | Potency [9] | Potency [11] | Potency [12]

O=C(OCC(O)CO)c1ccccc1Nc1ccnc2cc(Cl)ccc12 (centres undefined)
inactive: fluorescence, % of fluorescein [1] -0.106% [at 18.6 µM] | fluorescence, % of fluorescent control [2] 0.416% [at 18.6 µM] | activity change [3] 0.0295% [at 18.6 µM] | fluorescence, % of Rose Bengal [4] 0.268% [at 18.6 µM] | fluorescence, % of fluorescent control [5] 0.0675% [at 18.6 µM] | fluorescence, % of fluorescein control [6] -0.0285% [at 18.6 µM] | Potency [8] | Potency [10] | Potency [12] | outcome [18] | outcome [15] | Potency [13] | Potency [16]

Clc1ccc(Nc2nnc(Cc3ccncc3)c3ccccc23)cc1
inactive: outcome [1] | Potency [2] | outcome [3] | outcome [4] | Potency [5] | outcome [6] | Potency [14] | Potency [7] | Potency [8] | Potency [12] | Potency [13]
active: Potency [9] 29.8 µM | Potency [11] 26.6 µM

CN1CCCN=C1COC(=O)C(O)(c1ccccc1)C1CCCCC1 (centres undefined)
inactive: outcome [1] | Potency [2] | outcome [3] | outcome [4] | Potency [5] | outcome [6] | Potency [14] | Potency [7] | Potency [17] | Potency [13]

COc1cc(N)c(Cl)cc1C(=O)NC1CCN(CCCOc2ccc(F)cc2)CC1OC (centres undefined)
active: Potency [9] 11.4 µM
inactive: fluorescence, % of fluorescein [1] 0.0057% [at 18.6 µM] | fluorescence, % of fluorescent control [2] -0.0155% [at 18.6 µM] | activity change [3] 0.0082% [at 18.6 µM] | fluorescence, % of Rose Bengal [4] -0.186% [at 18.6 µM] | fluorescence, % of fluorescent control [5] -0.0728% [at 18.6 µM] | fluorescence, % of fluorescein control [6] -0.0661% [at 18.6 µM] | Potency [7] | Potency [17] | Potency [8] | Potency [12] | Potency [13]

Cc1ccc(C(C)(C)O)cc1
inactive: outcome [1] | Potency [2] | outcome [3] | outcome [4] | Potency [5] | outcome [6] | Potency [7] | Potency [17] | Potency [10] | Potency [12] | Potency [13]

COc1ccccc1NC(=O)c1cc2ccccc2cc1O
active: Potency [2] 44.7 µM | Potency [5] 39.8 µM [fluorescent] | Potency [14] 39.8 µM [fluorescent] | Potency [9] 43.3 µM | Potency [10] 48.6 µM | Potency [11] 30.6 µM | Potency [12] 13.8 µM
inactive: outcome [1] | outcome [3] | outcome [4] | outcome [6] | Potency [7] | outcome [18] | outcome [15] | Potency [13]

COC(=O)CCS
inactive: outcome [1] | Potency [2] | outcome [3] | outcome [4] | Potency [5] | outcome [6] | Potency [14] | Potency [7] | Potency [8] | Potency [9] | Potency [10] | Potency [11] | Potency [12] | Potency [13]

CC1=C(Br)C(=O)C(Br)=C/C1=C(/c1ccccc1S(=O)(=O)O)c1cc(Br)c(O)c(Br)c1C
inactive: outcome [1] | Potency [2] | outcome [3] | outcome [4] | Potency [5] | outcome [6] | Potency [14] | Potency [7] | Potency [17] | Potency [8]
active: Potency [9] 20.8 µM | Potency [11] 20.8 µM | Potency [13] 41.5 µM
